Test [1] can be described thus: antimalarial activity against Dd2 strain (AID 2302;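 active means growth inhibition above 50% at the single 2 µM test dose, taken to imply half-maximal potency below 2 µM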;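 further: 0% = DMSO untreated growth and 100% = chloroquine plus artemisinin killed control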). The note with it: P. falciparum Dd2 in RBCs, LDH growth readout, 72 h; at 2 µM; stronger effect = higher value.
A short description of test [2]: HepG2 cytotoxicity, primary screen, cytotoxicity control for P. falciparum antimalarial project, cell-based, ATP luminescence (AID 2303;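 active means inhibition above 50%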;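 further: 0% = DMSO wells and 100% = digitonin-killed cells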). The note with it: HepG2 viability, 24-48 h, at 10 µM, stronger effect = higher value.
Test [3] addresses L-lactate dehydrogenase (Plasmodium falciparum (isolate CDC / Honduras)) (UniProt Q27743). Put plainly: PfLDH activity inhibition – cell lysate, 3D7 strain, counter-screen for P. falciparum growth inhibition project (AID 2304).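 Further: 0% = vehicle and 100% = reference inhibitor.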 The note with it: P. falciparum 3D7 crude extract, LDH APAD/NBT absorbance; at 2 µM; stronger effect = higher value.
A short description of test [4]: inhibition of 3D7 malaria parasite growth – strain 3D7 (AID 2306).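 Further: 0% = DMSO wells and 100% = chloroquine plus artemisinin control wells.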 The note with it: P. falciparum 3D7 erythrocytic growth, LDH absorbance, 72 h; at 2 µM; stronger effect = higher value.
The target in test [5] is Calcium-dependent protein kinase 1 (Plasmodium falciparum (isolate 3D7)) (UniProt P62344). Put plainly: PfCDPK1 kinase inhibitors, biochemical, TCAMS library (AID 1159585; cut-off not given, nearly all actives have IC50 up to about 0.98 µM;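 further: inhibitors leave more ATP so luminescence rises with inhibition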). The note with it: recombinant PfCDPK1, Kinase-Glo ATP depletion luminescence. Background: Kinase-Glo measures the ATP left after a reaction by luminescence.
Calcium-dependent protein kinase 1 (Plasmodium falciparum (isolate 3D7)), sequence (P62344 whole entry, looked up): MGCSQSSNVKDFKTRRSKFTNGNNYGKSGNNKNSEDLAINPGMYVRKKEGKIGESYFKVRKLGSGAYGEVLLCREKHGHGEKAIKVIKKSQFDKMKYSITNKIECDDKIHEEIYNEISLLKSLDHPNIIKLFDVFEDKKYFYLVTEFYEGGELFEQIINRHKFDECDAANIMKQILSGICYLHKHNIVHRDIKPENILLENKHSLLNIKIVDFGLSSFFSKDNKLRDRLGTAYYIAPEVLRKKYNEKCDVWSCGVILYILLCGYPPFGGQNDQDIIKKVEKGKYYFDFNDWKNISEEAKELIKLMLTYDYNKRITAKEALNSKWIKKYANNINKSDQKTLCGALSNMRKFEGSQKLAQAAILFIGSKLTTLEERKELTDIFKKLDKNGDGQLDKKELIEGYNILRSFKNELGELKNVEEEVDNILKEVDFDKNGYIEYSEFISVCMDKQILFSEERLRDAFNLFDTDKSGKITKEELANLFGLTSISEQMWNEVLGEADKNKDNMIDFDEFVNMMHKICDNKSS
The target in test [6] is Plasmodium falciparum protein kinase 6 (PK6, PF3D7_1337100) (UniProt Q8IDW1). The test can be described thus: PfPK6 kinase inhibitors, biochemical, TCAMS library (AID 1159586). The note with it: recombinant PfPK6, Kinase-Glo ATP depletion luminescence.
Plasmodium falciparum protein kinase 6 (PK6, PF3D7_1337100), sequence (Q8IDW1 1-305): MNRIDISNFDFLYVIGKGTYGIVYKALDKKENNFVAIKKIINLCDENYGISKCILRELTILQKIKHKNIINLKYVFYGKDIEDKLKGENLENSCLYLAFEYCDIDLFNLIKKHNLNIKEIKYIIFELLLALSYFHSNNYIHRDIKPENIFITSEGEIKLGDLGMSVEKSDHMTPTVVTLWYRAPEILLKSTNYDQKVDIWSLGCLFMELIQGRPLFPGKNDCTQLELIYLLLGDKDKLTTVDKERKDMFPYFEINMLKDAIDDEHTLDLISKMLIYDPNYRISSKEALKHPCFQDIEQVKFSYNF
Test [7] concerns the target Protein kinase 7 (PK7), Plasmodium falciparum 3D7 (PF3D7_0213400) (UniProt Q7YTF7). Put plainly: inhibition of Plasmodium PK7 catalytic activity – biochemical, TCAMS antimalarial set, Kinase-Glo luminescence (AID 1159587). The note with it: recombinant PfPK7, Kinase-Glo ATP depletion luminescence.
Test [8] deals with Calcium-dependent protein kinase 4 (Plasmodium falciparum (isolate 3D7)) (UniProt Q8IBS5). Put plainly: PfCDPK4 kinase inhibitors, biochemical, TCAMS library (AID 1159588; cut-off not given, nearly all actives have IC50 up to about 0.91 µM). The note with it: recombinant PfCDPK4, Kinase-Glo ATP depletion luminescence.
Calcium-dependent protein kinase 4 (Plasmodium falciparum (isolate 3D7)), sequence (Q8IBS5 whole entry, looked up): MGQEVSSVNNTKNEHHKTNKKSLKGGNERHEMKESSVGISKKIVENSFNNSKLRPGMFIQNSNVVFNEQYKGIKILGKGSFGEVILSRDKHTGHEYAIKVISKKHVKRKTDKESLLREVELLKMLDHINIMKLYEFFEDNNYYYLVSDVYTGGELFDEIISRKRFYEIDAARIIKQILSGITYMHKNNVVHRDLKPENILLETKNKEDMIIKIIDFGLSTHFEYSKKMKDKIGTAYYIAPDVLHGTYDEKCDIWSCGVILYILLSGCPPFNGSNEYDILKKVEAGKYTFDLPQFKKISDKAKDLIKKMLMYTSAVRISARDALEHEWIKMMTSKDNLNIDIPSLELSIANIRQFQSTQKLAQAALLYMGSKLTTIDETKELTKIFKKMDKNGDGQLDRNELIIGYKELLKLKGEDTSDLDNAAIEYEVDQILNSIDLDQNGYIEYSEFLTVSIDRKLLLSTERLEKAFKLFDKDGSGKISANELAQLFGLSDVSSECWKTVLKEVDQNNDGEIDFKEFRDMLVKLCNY

By inhibition is commonly meant the relative decrease from the control value, in per cent.

A number with no mark means an inactive call. For part of these data: Entries with a potency or affinity are not part of this list. Active and inactive are the calls of the source. Unless noted, how the calls were made is not given here.

L-lactate dehydrogenase (Plasmodium falciparum (isolate CDC / Honduras)), sequence (Q27743 whole entry, looked up): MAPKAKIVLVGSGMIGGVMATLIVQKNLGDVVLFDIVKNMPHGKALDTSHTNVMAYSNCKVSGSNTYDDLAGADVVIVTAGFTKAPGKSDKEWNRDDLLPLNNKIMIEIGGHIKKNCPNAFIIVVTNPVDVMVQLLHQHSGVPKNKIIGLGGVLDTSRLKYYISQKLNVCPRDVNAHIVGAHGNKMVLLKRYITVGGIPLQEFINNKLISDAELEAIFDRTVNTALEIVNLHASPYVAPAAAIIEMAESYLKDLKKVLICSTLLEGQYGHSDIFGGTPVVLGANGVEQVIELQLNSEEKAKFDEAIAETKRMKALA
Protein kinase 7 (PK7), Plasmodium falciparum 3D7 (PF3D7_0213400), sequence (Q7YTF7 1-343): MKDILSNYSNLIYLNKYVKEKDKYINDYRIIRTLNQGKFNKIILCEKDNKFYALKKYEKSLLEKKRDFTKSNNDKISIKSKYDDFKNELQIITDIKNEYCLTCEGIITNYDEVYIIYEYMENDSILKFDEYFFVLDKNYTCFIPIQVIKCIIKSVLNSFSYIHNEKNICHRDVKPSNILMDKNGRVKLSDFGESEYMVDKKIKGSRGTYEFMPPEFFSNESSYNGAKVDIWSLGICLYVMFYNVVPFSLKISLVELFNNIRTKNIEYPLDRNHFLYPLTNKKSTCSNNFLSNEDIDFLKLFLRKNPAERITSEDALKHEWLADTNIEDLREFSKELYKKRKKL

`O=C(/C=C/c1ccc(Cl)c(Cl)c1)NCCCCN1CCCN(C(=O)Nc2cc(Cl)cc(Cl)c2)CC1`: the figures for the growth inhibition in test [1] and in test [4] were 1% and 97% (active), respectively. Besides, the inhibition in test [2] is 21%; in test [3] it was 2%. Moreover, the outcome in test [5], in test [6], in test [7] and in test [8] was inactive.

Consider `C[C@@H]1CN(C(c2cccc(O)c2)c2cccc(C(=O)N(C)c3cccc(F)c3)c2)[C@@H](C)CN1C(c1cccc(O)c1)c1cccc(C(=O)N(C)c2cccc(F)c2)c1` (stereo not given in full), for which the growth inhibition in test [1] is 85% (active); in test [4], 91% (active). In addition, the inhibition in test [2] and in test [3] was 0% in each case. The outcome in test [5], in test [6], in test [7] and in test [8] was inactive.

In the case of `CCN(CC)CCOc1cc2c(cc1Br)-c1cc(Br)c(OCCN(CC)CC)cc1C2=NO`, the growth inhibition in test [1] is 98% (active); in test [4], 100% (active). The inhibition in test [2] was 99% (active); in test [3], -3%. The result in test [5], in test [6], in test [7] and in test [8] was inactive.

For the compound `O=C(NC1CCN(CCCOc2ccnc3cc(Cl)ccc23)C1)c1ccc(Br)cc1` (stereo not given), the growth inhibition in test [1] was 87% (active); in test [4] it was 86% (active). Further, the results for the inhibition in test [2] and in test [3] were 21% and 2%, respectively. The outcome in test [5], in test [6], in test [7] and in test [8] was inactive.

As to `S=C(Nc1cccc(Cl)c1)NC1CCN(c2ccnc3cc(Cl)ccc23)C1` (stereo not given), the growth inhibition was 89% (active) in test [1] and 100% (active) in test [4]. Further, the inhibition in test [2] was 16%; in test [3], -3%. For the same compound, the result in test [5], in test [6], in test [7] and in test [8] was inactive.

Take `CCOc1cc(C(=O)N[C@@H](Cc2ccccc2)[C@H](O)CNCc2cc(OC)cc(OC)c2)cc(N2CCCS2(=O)=O)c1`: the growth inhibition in test [1] was 66% (active); in test [4] it was 94% (active). For the same compound, the results for the inhibition in test [2] and in test [3] were -5% and 0%, respectively. Besides, the outcome in test [5], in test [6], in test [7] and in test [8] was inactive.

Take `Nc1cccc(-c2ccc3ccnc(N)c3c2)c1`: the growth inhibition in test [1] is 66% (active); in test [4] it was 91% (active). For the same compound, the inhibition in test [2] was 30%; in test [3], -7%. The result in test [5], in test [6], in test [7] and in test [8] was inactive.

Consider `COc1cc2nc(NCc3cccc(CNC(=O)c4ccc(-c5ccc(C(C)=O)cc5)cc4)c3)nc(N)c2cc1OC`, for which the growth inhibition is 72% (active) in test [1] and 100% (active) in test [4]. Besides, the inhibition in test [2] was 32%; in test [3] it was -2%. The outcome in test [5], in test [6], in test [7] and in test [8] was inactive.

With `Oc1c(C(Nc2nc3ccccc3s2)c2ccccc2)ccc2cccnc12` (stereo not given), the growth inhibition was 83% (active) in test [1] and 95% (active) in test [4]. Further, the inhibition in test [2] is 45%; in test [3] it was -4%. Besides, the outcome in test [5], in test [6], in test [7] and in test [8] was inactive.

`Cc1ccccc1C1CCN(C2CCC(NC(=O)/C=C/c3ccccc3C(F)(F)F)CC2)CC1` (stereo not given): the growth inhibition is 6% in test [1] and 83% (active) in test [4]. The results for the inhibition in test [2] and in test [3] were 63% (active) and -1%, respectively. In addition, the outcome in test [5], in test [6], in test [7] and in test [8] was inactive.

As for `CCc1sc(CN(CCCNc2cc(=O)c3ccccc3[nH]2)Cc2sc(CC)c(Br)c2-c2ccsc2)c(-c2ccsc2)c1Br`, the growth inhibition in test [1] is 98% (active); in test [4], 99% (active). Moreover, the values for the inhibition in test [2] and in test [3] were 10% and 0%, respectively. Also, the result in test [5], in test [6], in test [7] and in test [8] was inactive.

Turning to `Cc1cc(N[C@@H](CC(C)C)C(=O)NC2CCCC2)nc(NCCc2ccc(F)cc2)n1`, the growth inhibition in test [1] was 47%; in test [4] it was 100% (active). Further, the inhibition in test [2] was 15%; in test [3], -2%. The outcome in test [5], in test [6], in test [7] and in test [8] was inactive.

`COc1ccc2nccc([C@@H](O)CN3CCC(NCc4cc5cccc(O)c5[nH]4)CC3)c2c1`: the growth inhibition was 35% in test [1] and 101% (active) in test [4]. The inhibition in test [2] is -10%; in test [3] it was -6%. The result in test [5], in test [6], in test [7] and in test [8] was inactive.

Turning to `CCCCCN1CCCN(Cc2cccc(NC(=O)c3cc4ccccc4s3)c2)CC1`, the growth inhibition was 30% in test [1] and 99% (active) in test [4]. The inhibition is 29% in test [2] and 6% in test [3]. Moreover, the result in test [5], in test [6], in test [7] and in test [8] was inactive.

In the case of `CCNC(=O)Nc1ccc(-c2ccc(-c3nc4c(C)cccc4[nH]3)s2)cc1`, the growth inhibition in test [1] is 13%; in test [4], 96% (active). The inhibition in test [2] was 18%; in test [3] it was -2%. Further, the result in test [5], in test [6], in test [7] and in test [8] was inactive.
